High-throughput results: PubChem, several laboratories
Compounds with a hit are over-represented: about 1.3% of the library has one in this group of screens.
MCL1 BIM primary = disrupts human MCL1 binding to BIM-BH3 peptide. hit rate 0.68% among 320,000. Q07820. GST-MCL1 / FITC-Bim-BH3 fluorescence polarization. AID 2057. inhibition, % at 10.9 µM;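 active = inhibition above the mean inhibition of all tested compounds plus 3 SD, set per campaign, cut at about 40% in these data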;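 note: higher means more loss of mP so more displacement of Bim peptide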
MEX-5 binding = C. elegans MEX-5 TCR-2 RNA binding activity | Q9XUB2 | MEX-5/FITC-TCR2 RNA binding, fluorescence polarization; stronger effect = lower value | activity score (negative = inhibition of binding), % at 10 µM | hit rate 0.38% among 300,000;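 active = inhibition past about -25% in most replicates, and total fluorescence under double the plate's negative control median, limit read from the data; inconclusive = replicates evenly split on the limit, or fluorescence at least double controls; inactive = too little inhibition in most replicates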
GLD-1 RNA inh = GLD-1-TGE RNA interaction inhibition (C. elegans) | inhibition, % at 5.96 µM | hit rate 0.44% among 320,000 | Q17339 | purified GLD-1 + fluorescein TGE RNA, fluorescence polarization;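 active = percent inhibition above a per-plate cutoff, the plate mean of test compounds plus 3 SD, cut at about 30% in these data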
Target sequence (Q17339 whole entry, looked up): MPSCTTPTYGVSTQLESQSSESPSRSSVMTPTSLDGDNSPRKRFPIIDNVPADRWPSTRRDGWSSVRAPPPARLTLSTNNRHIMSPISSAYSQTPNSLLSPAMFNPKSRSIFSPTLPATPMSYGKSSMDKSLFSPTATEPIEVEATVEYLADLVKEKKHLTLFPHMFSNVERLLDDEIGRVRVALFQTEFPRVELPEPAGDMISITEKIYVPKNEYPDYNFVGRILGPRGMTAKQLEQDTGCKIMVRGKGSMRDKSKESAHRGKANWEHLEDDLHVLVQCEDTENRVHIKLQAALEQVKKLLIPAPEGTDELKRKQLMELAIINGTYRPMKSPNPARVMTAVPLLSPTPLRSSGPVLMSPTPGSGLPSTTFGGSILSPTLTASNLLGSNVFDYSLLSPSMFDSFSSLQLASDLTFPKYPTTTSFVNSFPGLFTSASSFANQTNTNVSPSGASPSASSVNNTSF
Bcl-xL primary = Bcl-xL (human) inhibition | GST-Bcl-xL / FITC-Bim BH3 peptide fluorescence polarization | inhibition, % at 10.9 µM | hit rate 0.7% among 320,000 | Q07817;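 active = inhibition above the mean of all tested compounds plus 3 SD, cutoff set per campaign, cut at about 30% in these data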;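 note: inhibitors lower millipolarization by displacing the labeled peptide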
EBV gp42 inh = blocks Epstein-Barr virus glycoprotein 42 binding; Q1HVG2; Fluorescence polarization binding assay, mP read-out; inhibition, % (tested at 21.74 µM); hit rate 0.42% among 220,000; AID 1085; in the data active = inhibition above about 50%
Target sequence (Q1HVG2 whole entry, looked up): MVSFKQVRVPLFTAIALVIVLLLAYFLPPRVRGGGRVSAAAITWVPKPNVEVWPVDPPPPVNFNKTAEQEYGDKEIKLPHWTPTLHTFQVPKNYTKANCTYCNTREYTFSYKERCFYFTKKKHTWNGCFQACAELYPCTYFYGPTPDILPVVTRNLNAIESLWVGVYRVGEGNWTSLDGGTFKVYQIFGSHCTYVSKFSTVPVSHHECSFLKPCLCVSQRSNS
Each line names hits and unclear results; the compound was inactive in the other large screens.

CCOC(=O)CN=C1CC(C)(C)CC2=C1Sc1ncnc(N(C)C)c1N2	Bcl-xL primary 38
COc1ccc(-c2nc(N)nc(C)c2Oc2ccccc2Br)c(O)c1	Bcl-xL primary 42 (no result: MEX-5 binding)
Cc1[nH][nH]c(=O)c1C(c1ccccc1[N+](=O)[O-])C(C#N)C#N (stereo unspecified)	none
COc1ccc(/C=N/Nc2nnc(-c3ncc[nH]3)c3ccccc23)cc1	none
CCOC(=O)N1CCC(NC(=O)c2ccc(Cl)cc2)CC1	none
Cc1cc(C)n2c(SC/C(O)=C(\C#N)c3nc4ccccc4[nH]3)nnc2n1	EBV gp42 inh 67
O=C(O)c1ccc(-n2c(-c3cc(-c4ccco4)[nH]n3)n[nH]c2=S)cc1	MEX-5 binding -92
Cc1cc(C)c2nc(-c3ccccn3)cc(C(=O)Nc3ccc(S(=O)(=O)Nc4cc(C)on4)cc3)c2c1	none
Cc1c(Cl)cccc1NC(=S)NC1CCCC1	none (no result: EBV gp42 inh)
COC(=O)C1=C(C)N(C)C(=O)NC1c1cc2c(cc1Br)OCO2 (stereo unspecified)	none (no result: EBV gp42 inh)
O=C(O)CCCCCN1C(=O)C(O)=C(C(=O)/C=C/c2ccccc2)C1c1ccccc1[N+](=O)[O-] (stereo unspecified)	MEX-5 binding -40
CCN(CC)S(=O)(=O)c1ccc(C(=O)OCCN2C(=O)c3cccc4c(N5CCOCC5)ccc(c34)C2=O)cc1	MEX-5 binding inconclusive, EBV gp42 inh 133
CN(C)CCCn1c(=O)n(CCc2ccccc2)c(=O)c2c3c(sc21)CCCCC3	Bcl-xL primary 56.1
C/C(N)=C(/C#N)C(=O)COC(=O)Cc1coc2ccc3ccccc3c12	none
CC1CCc2c(sc3nc(CN4CCOCC4)nc(NS(=O)(=O)c4cccc([N+](=O)[O-])c4)c23)C1 (stereo unspecified)	EBV gp42 inh 59
COc1ccccc1/C=c1\sc2nc(-c3ccccc3OC)nn2c1=O	none (no result: MEX-5 binding)
CC(/C=C/c1ccccc1)=N/NC(=O)Cn1nnc(N)n1	none
CCSC1=NSC2=NC(=O)/C(=C\c3coc4ccccc4c3=O)C(=N)N12	EBV gp42 inh 88 (no result: MEX-5 binding)
COc1ccc(S(=O)(=O)N2CCNCC2)cc1	none (no result: EBV gp42 inh)
CCCN(CC(=O)Nc1cc(C)on1)CC(=O)Nc1ccccc1C	none (no result: MEX-5 binding, EBV gp42 inh)
CC(C)[C@H](NC(=O)c1ccccc1)C(=O)OCC(=O)Nc1sccc1C(N)=O	none (no result: MCL1 BIM primary, MEX-5 binding, Bcl-xL primary, EBV gp42 inh)
Nc1cc2nsnc2cc1Br	MCL1 BIM primary 41, Bcl-xL primary 42
CC(=O)N(C(C)=O)N1C(=O)c2cccc3c(N4CCOCC4)ccc(c23)C1=O	MEX-5 binding inconclusive, GLD-1 RNA inh 33, Bcl-xL primary 43
O=C(/C=C(\O)c1ccccc1)C(=O)NNC(=O)c1ccccc1[N+](=O)[O-]	MEX-5 binding -48.5 (no result: EBV gp42 inh)
O=C(O)C1Sc2[nH]c(=O)sc2C2c3cc(Cl)ccc3OC(=O)C12 (stereo unspecified)	none
Cc1ccc2nc(N3CCN(C)CC3)c(C=O)c(=O)n2c1	Bcl-xL primary 34 (no result: EBV gp42 inh)
O=C(C1=C(O)C(=O)N(c2ncccn2)C1c1ccc(Cl)cc1)c1ccco1 (stereo unspecified)	none
Cc1ccccc1-n1c(SC/C(O)=C(\C#N)c2nc3ccccc3[nH]2)nnc1-c1ccncc1	none
CCCCN1C(=O)/C(=C2/Sc3ccccc3N2C)S/C1=N\c1ncn[nH]1	MEX-5 binding -69
O=C(CSc1ccc2nnc(-c3cccnc3)n2n1)Nc1ccc(F)cc1F	none (no result: EBV gp42 inh)
CCn1c(C)nc2cc(N)ccc21	MEX-5 binding -51
CCN(CC)c1nc2ccccc2nc1C(C#N)C(=O)NCCCOC (stereo unspecified)	none
CC(=O)N1c2ccc(Cl)cc2C2C=CCC2C1c1cccc2ccccc12 (stereo unspecified)	none (no result: MEX-5 binding)
O=C(CN1C(=O)S/C(=C\C=C\c2ccccc2)C1=O)Nc1ccccc1C(=O)O	none
COc1ccc(C(=O)Nc2nnc(Cc3cccs3)s2)cc1OC	none
COc1ccc2c(/C=C/c3cc[n+](C)cc3)c[nH]c2c1	MEX-5 binding inconclusive (no result: EBV gp42 inh)
N#Cc1c(-c2ccco2)cc(-c2ccccc2)[nH]c1=O	Bcl-xL primary 34
O=C(NCCc1ccc(Cl)cc1)C1CCN(C(=O)c2sccc2-n2cccc2)CC1	none
COc1ccc(-c2coc3cc4oc(=O)cc(-c5ccccc5)c4cc23)cc1F	Bcl-xL primary 37.3 (no result: MEX-5 binding)
Oc1ccc(N=Nc2ccccc2-c2nn[nH]n2)c(O)c1	MEX-5 binding -35, Bcl-xL primary 31 (no result: EBV gp42 inh)
C/C(=C\C(=O)c1ccccc1)Nc1ccc(O)cc1	none
Cc1nn(Cc2ccccc2)c(Cl)c1/C=C1\NC(=S)NC1=O	none
Cc1ccc(N=Nc2c(N)[nH]n3c(=O)cc(-c4ccccc4)nc23)cc1	EBV gp42 inh 63
O=c1[nH]nc(CNc2ccc(C(F)(F)F)cc2)c2ccccc12	none
O=C(NNC(=O)c1cnccn1)c1cccc([N+](=O)[O-])c1	MEX-5 binding -60.9
CCOC(=O)C1=C(C)N=c2s/c(=C\c3cccn3C)c(=O)n2C1c1cccc(OC)c1OC (stereo unspecified)	MEX-5 binding -40
COCCCn1c(C)cc(C(=O)CN2c3cccc4cccc(c34)S2(=O)=O)c1C	none (no result: MEX-5 binding, EBV gp42 inh)
O=[N+]([O-])c1cccc(/C=C/C=N/Nc2nc(N3CCCCC3)nc(N3CCCCC3)n2)c1	none
CC(=O)Nc1ccc(NC(=O)CCn2c(=S)oc3ccccc32)cc1	none
O=C(Nc1nccs1)c1ncc(Cl)c(Cl)c1Cl	none (no result: EBV gp42 inh)
CC(C)(CC(=O)O)CC(=O)Nc1ccc(Cl)c(Cl)c1	none
O=C1OC(/C(=C\Nc2cc(Cl)ccc2O)[N+](=O)[O-])c2ccccc21 (stereo unspecified)	MEX-5 binding -26
FC(F)(F)c1cc(Cl)c2nc(-c3ccccc3)cn2c1	none
CCN(CC)c1ccc(/C=C/c2cccc[n+]2C)c(OC)c1	MEX-5 binding inconclusive, GLD-1 RNA inh 42 (no result: EBV gp42 inh)
CCc1cccc(CC)c1NC(=O)COn1nnc2ccc(C(F)(F)F)cc21	none
COc1ccccc1NC(=O)CC(c1ccc(OC(C)C)cc1)c1ccccc1OC (stereo unspecified)	EBV gp42 inh 70
Cc1sc2ncn(CC(=O)NCc3ccco3)c(=O)c2c1-c1ccc(F)cc1	none
CN1CCN(c2ccc(NC(=O)c3ccc(C#N)cc3F)cc2Cl)CC1	none
CCC1=NN2C(=N)/C(=C\c3ccc(OCc4cc(=O)n5nc(CC)sc5n4)c(OC)c3)C(=O)N=C2S1	EBV gp42 inh 62.9 (no result: MCL1 BIM primary, GLD-1 RNA inh, Bcl-xL primary)
CCCCCCOC(=O)C(C#N)c1nc2ccccc2nc1N1CCOCC1 (stereo unspecified)	EBV gp42 inh 99
COc1ccc(OC)c(NC(=O)C2CCN(S(=O)(=O)c3c(C)noc3C)CC2)c1	GLD-1 RNA inh 63
O=C(/C=C/c1ccc(O)c(O)c1)OC(Cc1ccc(O)c(O)c1)C(=O)O (stereo unspecified)	MEX-5 binding -53.3 (no result: EBV gp42 inh)
Oc1ccc(-c2cn3ccccc3n2)cc1O	MEX-5 binding -28 (no result: EBV gp42 inh)
Cc1ccc(-c2nc3ccccc3nc2-c2ccccc2)cc1	none (no result: EBV gp42 inh)
Nc1cccc2c1C(=O)N(CCOc1ccccc1F)C2=O	Bcl-xL primary 35 (no result: EBV gp42 inh)
